HPGD block: inhibitors of human 15-hydroxyprostaglandin dehydrogenase (HPGD); AID 894; P15428; actives 4.3% (n = 150,000); purified HPGD, NADH fluorescence kinetic, PGE2 substrate; Potency, µM, without a hit: at the top dose activity change, negative = inhibition, actives largely listed as inhibitors; note: potency is the fitted concentration of half-maximal effect
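NADH formation kinetics: reaction with 30 uM PGE2 and 1 mM NAD+ (final), 20 nM enzyme, Tris-HCl pH 8 with Tween 20, after 15 min compound preincubation at room temperature. Fluorescence change, last versus first of five reads.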
ALDH1A1 inh: ALDH1A1 (human) enzyme inhibition; actives 7.3% (n = 220,000); AID 1030; Potency, µM (titrated, usually from 75.3 µM), without a hit: at the highest dose activity, negative = inhibition, usual class: inhibitors; P00352; Purified ALDH1A1, NADH fluorescence, propionaldehyde substrate;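 note: potency is the fitted concentration of half-maximal effect; plate controls were no enzyme wells and a reference inhibitor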
Target sequence (P00352 whole entry, looked up): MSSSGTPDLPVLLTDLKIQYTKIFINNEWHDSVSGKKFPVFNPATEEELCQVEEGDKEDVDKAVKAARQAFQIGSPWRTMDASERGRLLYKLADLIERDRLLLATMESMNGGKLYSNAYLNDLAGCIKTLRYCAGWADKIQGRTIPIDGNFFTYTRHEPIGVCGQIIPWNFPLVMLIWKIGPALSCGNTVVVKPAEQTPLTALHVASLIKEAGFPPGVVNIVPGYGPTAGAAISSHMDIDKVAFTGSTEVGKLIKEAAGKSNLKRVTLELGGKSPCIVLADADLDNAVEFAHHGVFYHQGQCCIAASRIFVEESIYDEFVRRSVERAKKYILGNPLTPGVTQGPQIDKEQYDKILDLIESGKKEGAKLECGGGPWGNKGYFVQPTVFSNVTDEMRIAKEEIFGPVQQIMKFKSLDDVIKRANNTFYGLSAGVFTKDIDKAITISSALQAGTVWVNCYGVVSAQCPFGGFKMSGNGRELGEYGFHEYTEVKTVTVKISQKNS
IMPase cell inh: membrane-permeable compound that blocks inositol monophosphatase; CHO-M1 cells, IP1 accumulation, HTRF TR-FRET ratio; 120,000 tested, under 10 active; inhibition (IP1 accumulation), % at 46.1 µM; P97697; active = well fitted curve in the direction sought with a large enough effect in the signal ratio, not every such curve was filed as active; inconclusive = small, poorly fitted or top-dose-only effect, or a change in a side signal; inactive = no such curve, though single readings can be large or run the other way; the % refers to the signal ratio;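 note: cells stimulated with carbachol in lithium chloride buffer; plate controls were DMSO basal wells for no effect and reference inhibitor wells for full effect; higher means more IMPase inhibition seen as more IP1 and lower FRET ratio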
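The IP-One HTRF competitive assay in carbachol-stimulated CHO-M1 cells quantifies cellular IP1. Compounds spanned up to 46 uM final, and activity is expressed as AC50 from concentration-response fits of the ratio and donor data.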
Active calls of the source: *; ? = inconclusive; . = not tested or not shown; [ ] = dose if it differs, or a comment. A selection: hits, their analogues and other compounds. The true share with any hit is near 9%. Unless noted, calls come from the whole dose curve; as a rule, active = well fitted inhibition curve with a large enough effect (not every such curve was filed as active); inconclusive = small, poorly fitted or top-dose-only effect, or another doubt; inactive = no such curve, though single readings can be large or run the other way. Unless noted, % is set by controls: 0 for no effect and ±100 for the full control effect.

SMILES	HPGD block	ALDH1A1 inh	IMPase cell inh
Cc1ccccc1-c1cc(NCCN2CCOCC2)ncn1	.	14.8%	.
COCCCN1C(=O)c2ccc(C(=O)Nc3ccccc3OC)cc2C1=O	-9.8%	?	-7.4
CN(C(=O)c1ccc(COc2ccccc2Br)o1)c1ccccc1	.	-6.5%	.
CCn1cnc2c1c(=O)n(Cc1nnc3n1-c1ccccc1SC3)c(=O)n2Cc1ccccc1	-9.1%	-1.9%	20.1
CC(C)CCN1CCN(CC#Cc2ccccc2)CC1CCO (stereo unspecified)	.	-4.1%	.
COc1ccc(OC)c(N=c2ssnc2Cl)c1	3.16µM*	1.58µM*	1.5
COc1cc(C(c2c(C)[nH][nH]c2=O)c2c(C)[nH][nH]c2=O)ccc1OC(=O)c1ccccc1F	.	.	3.7
CC(=O)c1c(C)[nH]c(C(=O)N2CCN(C(=O)c3ccco3)CC2)c1C	-9.8%	-4.0%	-3.9
Cc1ccc(S(=O)(=O)N(C)CCCC(=O)Nc2ccc(C)cc2C)cc1	-1.5%	8.9%	.
COC(=O)N1C2(C=CC1(C)C(=O)NCc1ccc(N(C)C)cc1)CCCCC2 (stereo unspecified)	-2.0%	25.1µM*	.
CC(=O)Nc1ccc(N/C=C/C(=O)C(C)(C)C)cc1	?	22.4µM*	3.7
CC(=O)Nc1ccc(C)cc1	-6.1%	-0.7%	.
COC(=O)c1ccsc1NC(=O)CSc1nnnn1Cc1ccccc1	-7.5%	-12.2%	1.7
COc1ccc(C(=O)Nc2ccc(Cl)cc2C(=O)N2CCCC(C)C2)cc1 (stereo unspecified)	-8.7%	?	-8.4
COC(=O)c1cccc(CSc2nnc(C)s2)c1	-14.7%	-4.8%	1.5
O=C(NCC1CCCO1)C(c1cccs1)N(Cc1ccccc1Cl)C(=O)c1ccc(-c2ccccc2)[nH]1 (stereo unspecified)	-20.6%	-12.3%	-2.3
COc1ccc(C(=O)CSc2nc3nc(C)cc(C)n3n2)cc1OC	-23.8%	2.4%	-3.4
Nc1ccc2nc(SCC(=O)N3CCOCC3)sc2c1	.	2.9%	.
CCCC(=O)NCCc1ccc(S(N)(=O)=O)cc1	-11.8%	4.47µM*	-4.4
CCOc1ccc(C(=O)Nc2nnc(C(C)C)s2)cc1OCC	28.2µM*	25.1µM*	0.1
COc1cc(OC)c2c(=O)c(-c3ccc4c(c3)OCO4)coc2c1	-3.4%	?	.
Cc1cc(NC(=O)c2ccccc2)n(-c2ccccc2)n1	.	2.5%	.
Cn1nc(C(=O)NCc2cccnc2)c2ccccc2c1=O	2.8%	9.0%	-3.1
c1csc(-c2nc3nc4ccccc4nc3n2Cc2ccc3c(c2)OCO3)c1	?	?	4.5
O=C(CC1CCS(=O)(=O)C1)Nc1ccc[nH]c1=O (stereo unspecified)	-20.4%	25.1µM*	6.8
SMILES	HPGD block	ALDH1A1 inh	IMPase cell inh
CCn1nnc(NC(=O)c2sc3ccccc3c2Cl)n1	-17.4%	3.16µM*	0.7
COc1ccc(N2CCN(C(c3cc4cc(C)ccc4[nH]c3=O)c3nnnn3Cc3ccccc3)CC2)cc1 (stereo unspecified)	-20.4%	14.1µM*	-4.6
OC[C@H]1NC[C@@H](O)[C@@H]1O	-15.3%	1.8%	.
Cc1ccc(O)c(NC(=O)CCC2CCCCC2)c1	-19.2%	4.9%	5.8
CCC(=O)c1ccc(N2CCCC2)c(F)c1	-21.5%	-3.9%	.
CCCc1cc(C(N)=O)c(NC(=O)c2cc(C)on2)s1	-15.5%	?	9.7
COC(=O)COc1ccc(S(=O)(=O)NCCC2=CCCCC2)cc1	-1.1%	22.4µM*	-7.3[1.84 µM]
CCOC(=O)N/N=C(C)/C=C/c1ccccc1	1.5%	1.5%	.
CC(OC(=O)c1ccc([N+](=O)[O-])s1)C(=O)Nc1ncc(Cl)cc1Cl (stereo unspecified)	-6.2%	6.31µM*	8.9
C1CCN=C(NC23CC4CC(CC(C4)C2)C3)CC1	-6.3%	7.4%	.
COC(=O)C1=C(NC(=O)c2ccc(C)cc2)CCS1	-24.3%	15.6%	0.7
CC(C)c1ccc(NC(=O)COC(=O)/C=C/c2cccc([N+](=O)[O-])c2)cc1	-6.9%	-0.2%	.
Cc1cc2c(=O)oc(-c3ccc(F)cc3)nc2s1	.	15.8µM*	.
COc1cccc(NC(=O)Nc2cccs2)c1	-20.9%	?	-3.4
Cc1n[nH]c(=S)n1/N=C/c1ccccc1OCc1ccc(Cl)cc1Cl	-6.9%	3.3%	.
CCOCC(=O)Nc1cc(C(=O)OC)cc(C(=O)OC)c1	-20.1%	-1.4%	.
Cc1cccc(-n2c(=S)[nH]c3nc4c(cc3c2=O)COC(C)(C)C4)c1	.	0.708µM*	.
O=[N+]([O-])c1ccc2nc(NCCCO)nc(-c3ccccc3)c2c1	14.1µM*	1.1%	.
O=C(OCC(=O)c1cccs1)c1ccccc1	14.1µM*	12.6µM*	-7.8
CCCC(CCC)=NNC(=O)CN(Cc1ccccc1)S(=O)(=O)c1ccccc1	-14.3%	8.91µM*	.
COCCNC(=O)/C(C#N)=C/c1cc(C)n(-c2ccc(C)cc2)c1C	.	5.62µM*	.
Cc1noc(NS(=O)(=O)c2ccc(NC(=O)CSc3nc4ccccc4s3)cc2)c1C	28.2µM*	10µM*	-3.0
CN1[C@H](Cc2ccccc2)C=C[C@]1(C)C(=O)NCC1CC1	-18.6%	28.2µM*	.
CCN(CC)Cc1ccccc1Sc1ccccc1	-3.1%	7.3%	.
COc1cnc(-c2ccccc2)[nH]c1=O	.	5.6%	.
SMILES	HPGD block	ALDH1A1 inh	IMPase cell inh
CCn1c(CSc2nc(C)cc(C)n2)nnc1SCC(=O)Nc1nc(-c2ccccc2)cs1	-11.3%	7.9%	15.1
COc1ccccc1-n1cccc1C=O	.	-0.1%	.
Nc1[nH][nH]c(=O)c1N=Nc1cccc(Cl)c1	.	4.2%	.
O=C(c1ccc(=O)[nH]c1)N(Cc1cccs1)C1(C(=O)NC2CCCC2)CCCCC1	-12.8%	4.3%	.
CC(c1ccccc1)C1C(C#N)=C(N)OC2=C1C(=O)CCC2 (stereo unspecified)	-15.4%	14.2%	7.1
Cc1cccc(C(=O)N2CCN(c3ccc(C(F)(F)F)cn3)CC2)c1C	-5.7%	-16.6%	7.1
COc1cc(OC)nc(-n2ncc(Br)c(Br)c2=O)n1	-0.9%	10µM*	.
Cc1[nH]c2ccccc2c1Cc1n[nH]c(=S)o1	?	?	-2.2
S=c1nc(-c2ccccc2)c(-c2ccccc2)n[nH]1	.	0.316µM*	.
Cc1ccc(N/C=C/C(=O)C(C)(C)C)c(O)c1	-29.6%	?	2.2
Cc1[nH]c2ccc3c(ncn3CCC#N)c2c1C	-10.0%	-2.5%	6.4
O=C1NCCC/C1=N/Nc1cc(F)ccc1F	.	5.3%	.
CCOC(=O)c1ccccc1NC(=S)N1CCN(C2CCCCC2)CC1	.	2.2%	.
CCOC(=O)/C(=C/c1cn(C)c2ccccc12)NC(=O)c1ccccc1	.	2.9%	.
